From PubChem BioAssay (NCATS)
Records with an inconclusive call do not appear. Values without a mark were called inactive. Activity calls are given as the source filed them. Calls come from the whole dose curve; as a rule, active = well fitted curve in the direction sought with a large enough effect; inconclusive = small, poorly fitted or top-dose-only effect, or another doubt; inactive = no such curve, though single readings can be large; an effect the other way counts as inactive or inconclusive.

Assays:
CAOV3 = assay: Primary qHTS to identify gynecologic anti-cancer compounds using libraries of approved drugs and bioactive compounds (AID 1345084); details: Gynecologic cancer cell panel viability, ATPlite luminescence, 48 h; series mostly up to 57.5 µM; note: nearly all actives have a fitted effect of over 55% in size
Outline: (§1)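 Cytotoxicity screen measuring ATP content by luciferase luminescence. Each compound is applied at five concentrations for 48 h at 37 C with 5% CO2.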

Hek293T = assay: as above; details: Gynecologic cancer cell panel viability, ATPlite luminescence, 48 h, control line for the selectivity index; series mostly up to 57.5 µM
Outline: as §1

JEG-3 = assay: as above; details: Gynecologic cancer cell panel viability, ATPlite luminescence, 48 h; series mostly up to 57.5 µM
Outline: as §1

OV90 = assay: as above; details: Gynecologic cancer cell panel viability, ATPlite luminescence, 48 h; series mostly up to 57.5 µM
Outline: as §1

SKOV3 = assay: as above; details: Gynecologic cancer cell panel viability, ATPlite luminescence, 48 h; series mostly up to 57.5 µM
Outline: as §1

CASKI = assay: as above; details: Gynecologic cancer cell panel viability, ATPlite luminescence, 48 h; series mostly up to 57.5 µM
Outline: as §1

PA-1 = assay: as above; details: Gynecologic cancer cell panel viability, ATPlite luminescence, 48 h; series mostly up to 57.5 µM
Outline: as §1

Tov112D = assay: as above; details: Gynecologic cancer cell panel viability, ATPlite luminescence, 48 h; series mostly up to 57.5 µM
Outline: as §1

Es-2 = assay: as above; details: Gynecologic cancer cell panel viability, ATPlite luminescence, 48 h; series mostly up to 57.5 µM
Outline: as §1

HeLa = assay: as above; details: Gynecologic cancer cell panel viability, ATPlite luminescence, 48 h; series mostly up to 57.5 µM
Outline: as §1

Tov-21-G = assay: as above; details: Gynecologic cancer cell panel viability, ATPlite luminescence, 48 h; series mostly up to 57.5 µM
Outline: as §1

[1] = qHTS assay to identify inhibitors of the type 1 interferon - major histocompatibility complex class I in skeletal muscle: Counter screen cell viability and HiBit confirmation (AID 1347412); details: iHSKM muscle cells + IFN-b, HiBiT or CellTiter-Glo, 24 h; note: nearly all actives have a fitted effect of over 60% in size
Outline: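 HLA-B*08:01–HiBiT knock-in immortalized human myoblasts (C25cl48) stimulated with 4.0 ng/ml human IFN-beta and dosed with compound in a 12-point 1:3 titration (top final 46 uM). After 24 hrs at 37 C, HiBiT lytic luminescence or CellTiter Glo ATP read out.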
Potency is the fitted concentration of half-maximal effect.

With CN(C)c1nc(NC2CCC(NCCc3ccc(Br)cc3OC(F)(F)F)CC2)nc2ccccc12 (stereo unspecified) the Potency (CAOV3) was 3.98 µM (active), the Potency (Hek293T) was 25.1 µM (active) and the Potency (JEG-3) was 20 µM (active). For the same compound, the Potency (OV90) was 14.1 µM (active) and the Potency (SKOV3) was 14.1 µM (active).
In the case of Cc1ccc(C(=O)N(CCCN)C(c2nc3cc(Cl)ccc3c(=O)n2Cc2ccccc2)C(C)C)cc1 (stereo unspecified), the Potency (CAOV3) is reported as 25.1 µM (active), the Potency (CASKI) is reported as 25.1 µM (active) and the Potency (OV90) is reported as “inactive”.
With CCN(CC)CCN(Cc1ccc(-c2ccc(C(F)(F)F)cc2)cc1)C(=O)Cn1c(SCc2ccc(F)cc2)nc(=O)c2c1CCC2 the Potency (CAOV3) was 12.6 µM (active), the Potency (CASKI) was 25.1 µM (active) and the Potency (PA-1) was 28.2 µM (active). The Potency (SKOV3) was 7.94 µM (active) and the Potency (Tov112D) was 35.5 µM (active).
For CCC1=CC2CN(C1)Cc1c([nH]c3ccccc13)[C@@](C(=O)OC)(c1cc3c(cc1OC)N(C)[C@H]1[C@@](O)(C(=O)OC)[C@H](OC(C)=O)[C@]4(CC)C=CCN5CC[C@]31[C@@H]54)C2 (stereo partly specified), the Potency (CAOV3) was “inactive”, the Potency (CASKI) was “inactive” and the Potency (Es-2) was 0.282 µM (active). The Potency (HeLa) was 0.126 µM (active), the Potency (Tov-21-G) was 0.0891 µM (active) and the Potency (Tov112D) was 0.0708 µM (active).
For Cc1cc(Nc2ncc3cc(-c4c(Cl)cccc4Cl)c(=O)n(C)c3n2)ccc1F, the Potency (CAOV3) was 3.16 µM (active), the Potency (Es-2) was 7.94 µM (active) and the Potency (HeLa) was 3.55 µM (active). The Potency (PA-1) was 3.98 µM (active), the Potency (SKOV3) was 3.55 µM (active) and the Potency (Tov-21-G) was 3.98 µM (active). The Potency (Tov112D) was 3.55 µM (active).
With COC(=O)N1CCC(n2ncc3c(N4CCOCC4)nc(-c4ccc(NC(=O)Nc5ccc(CO)cc5)cc4)nc32)CC1 the Potency (CASKI) was 1.12 µM (active), the Potency (Es-2) was 1 µM (active) and the Potency (HeLa) was 2.51 µM (active). For the same compound, the Potency (Hek293T) was 0.282 µM (active), the Potency (JEG-3) was 15.8 µM (active) and the Potency (OV90) was 0.794 µM (active). The Potency (PA-1) was 2.51 µM (active) and the Potency (SKOV3) was 0.282 µM (active).
With CNC(=O)c1cc(Oc2ccc3nc(N[C@@H]4CCCC[C@H]4O)sc3c2)ccn1 the Potency (CAOV3) was “inactive”, the Potency (CASKI) was “inactive” and the Potency (Hek293T) was “inactive”.
In the case of COc1cc2c(cc1O)CC[C@H]1[C@@H]2CC[C@]2(C)[C@H](O)CC[C@@H]12, the Potency (CAOV3) is reported as “inactive”, the Potency (Es-2) is reported as 3.98 µM (active) and the Potency (HeLa) is reported as 3.16 µM (active). The Potency (OV90) was “inactive”, the Potency (SKOV3) was 3.16 µM (active) and the Potency (Tov112D) was 1 µM (active).
In the case of NCCCNc1ccc(Nc2nccc(Nc3cc(C4CC4)[nH]n3)n2)cc1, the Potency (CASKI) is reported as 3.98 µM (active), the Potency (Es-2) is reported as 2.24 µM (active) and the Potency (HeLa) is reported as 4.47 µM (active). For the same compound, the Potency (Hek293T) was 1.41 µM (active), the Potency (JEG-3) was “inactive” and the Potency (OV90) was 8.91 µM (active). The Potency (PA-1) was 1.12 µM (active), the Potency (SKOV3) was 7.08 µM (active) and the Potency (Tov-21-G) was 3.98 µM (active). For the same compound, the Potency (Tov112D) was 2.82 µM (active).
In the case of CCC(C)C(=O)OC1CC(O)C23C4OCC5(C(O)CC2C1(C)C(O)O4)C3C(=O)C(O)C1(C)C(O)(c2ccoc2)CC2OC251 (stereo unspecified), the Potency (CAOV3) is reported as 3.98 µM (active), the Potency (CASKI) is reported as “inactive” and the Potency (Es-2) is reported as 8.91 µM (active). For the same compound, the Potency (JEG-3) was “inactive”, the Potency (OV90) was 1.26 µM (active) and the Potency (PA-1) was 3.16 µM (active). The Potency (SKOV3) was 3.16 µM (active) and the Potency (Tov112D) was 3.55 µM (active).
For CN[C@H](C(=O)N[C@H](C(=O)N(C)[C@H](/C=C(\C)C(=O)O)C(C)C)C(C)(C)C)C(C)(C)c1ccccc1, the Potency (CAOV3) was “inactive” and the Potency (SKOV3) was “inactive”.
For CC(Nc1ncnc2nc[nH]c12)c1cc2cccc(Cl)c2c(=O)n1-c1ccccc1 (stereo unspecified), the Potency (CAOV3) was “inactive”, the Potency (Es-2) was “inactive” and the Potency (HeLa) was “inactive”. The Potency (JEG-3) was “inactive”, the Potency (OV90) was “inactive” and the Potency (PA-1) was “inactive”. For the same compound, the Potency (Tov-21-G) was “inactive” and the Potency (Tov112D) was “inactive”.
In the case of CN1CCN(C2CCC(n3cc(-c4ccc(Oc5ccccc5)cc4)c4c(N)ncnc43)CC2)CC1 (stereo unspecified), the Potency (CAOV3) is reported as 28.2 µM (active), the Potency (CASKI) is reported as 15.8 µM (active) and the Potency (HeLa) is reported as 22.4 µM (active). The Potency (Hek293T) was “inactive”, the Potency (JEG-3) was “inactive” and the Potency (OV90) was 17.8 µM (active). The Potency (PA-1) was 3.55 µM (active), the Potency (SKOV3) was 3.55 µM (active) and the Potency ([1]; HiBiT) was 15.7 µM (active). For the same compound, the Potency ([1]; Viability) was 11.1 µM (active).
For COc1cc(N2CCOCC2)ccc1Nc1ncc(Cl)c(Nc2ccccc2NS(C)(=O)=O)n1, the Potency (CAOV3) was 3.55 µM (active), the Potency (CASKI) was 8.91 µM (active) and the Potency (HeLa) was 3.16 µM (active). For the same compound, the Potency (PA-1) was 2.82 µM (active) and the Potency (Tov-21-G) was 3.16 µM (active).
With CCN1CCN(Cc2ccc(NC(=O)c3ccc(C)c(NC(=O)c4cncc(-c5cccs5)c4)c3)cc2C(F)(F)F)CC1 the Potency (CAOV3) was 10 µM (active), the Potency (CASKI) was 10 µM (active) and the Potency (Es-2) was 2.82 µM (active). For the same compound, the Potency (JEG-3) was 25.1 µM (active), the Potency (OV90) was 12.6 µM (active) and the Potency (PA-1) was 1.58 µM (active). For the same compound, the Potency (Tov-21-G) was 1.41 µM (active), the Potency (Tov112D) was 3.55 µM (active) and the Potency ([1]; HiBiT) was 5.57 µM (active). For the same compound, the Potency ([1]; Viability) was 12.5 µM (active).
For C#CCN(Cc1cc2c(=O)n(C)c(CN3CCN(C)CC3)nc2cc1Cl)c1ccc(C(=O)NCc2cccnc2)cc1, the Potency (CAOV3) was 44.7 µM (active) and the Potency (OV90) was “inactive”.
In the case of Cc1cccc(/C=N/Nc2cc(N3CCOCC3)n3nc(-c4ccncc4)cc3n2)c1, the Potency (CAOV3) is reported as 8.91 µM (active), the Potency (OV90) is reported as 2 µM (active) and the Potency (Tov112D) is reported as 3.98 µM (active).
In the case of CC(C)c1nc(-c2ccc(NC(=O)Nc3cccc(C(F)(F)F)c3)c3ccccc23)c2c(N)nccn12, the Potency (CAOV3) is reported as 22.4 µM (active), the Potency (Es-2) is reported as 12.6 µM (active) and the Potency (HeLa) is reported as 31.6 µM (active). For the same compound, the Potency (Hek293T) was 15.8 µM (active), the Potency (JEG-3) was “inactive” and the Potency (OV90) was 1.58 µM (active). The Potency (PA-1) was 12.6 µM (active) and the Potency (SKOV3) was 28.2 µM (active).
In the case of CC[C@]12C=CCN3CC[C@@]4(c5cc([C@@]6(C(=O)OC)C[C@H]7C[C@@H](C(C)(F)F)CN(Cc8c6[nH]c6ccccc86)C7)c(OC)cc5N(C)[C@H]4[C@@](O)(C(=O)OC)[C@@H]1OC(C)=O)[C@@H]32, the Potency (CAOV3) is reported as “inactive”, the Potency (Es-2) is reported as 1 µM (active) and the Potency (HeLa) is reported as 0.631 µM (active). For the same compound, the Potency (PA-1) was 0.355 µM (active), the Potency (Tov-21-G) was 0.562 µM (active) and the Potency (Tov112D) was 0.251 µM (active).
For COc1cc2ncnc(Nc3cccc(O)c3)c2cc1OC, the Potency (Es-2) was “inactive”, the Potency (HeLa) was “inactive” and the Potency (Hek293T) was “inactive”. For the same compound, the Potency (JEG-3) was “inactive”, the Potency (Tov-21-G) was 15.8 µM (active) and the Potency (Tov112D) was “inactive”.
For CC(=O)SCC(=O)c1ccc(NS(=O)(=O)c2ccc(OCCCN(C)C)cc2)nc1, the Potency (Es-2) was 14.1 µM (active), the Potency (HeLa) was 10 µM (active) and the Potency (JEG-3) was 15.8 µM (active). For the same compound, the Potency (PA-1) was 2.82 µM (active) and the Potency (Tov-21-G) was 11.2 µM (active).
